Measured values published in PubChem BioAssay.
Active and inactive are the calls of the source. Unless noted, the rule behind the calls is not given here.

Columns and labels:
[1] = Brca1-Bard1 BiLC signal decrease – luminescence, single concentration, counter-screen for Mdm2/MdmX interaction inhibitor project, confirmation (AID 504668); settings: Brca1/Bard1 bimolecular luciferase complementation counterscreen, at 8 µM, stronger effect = higher value
[2] = NFkB reporter suppression in cystic fibrosis bronchial cells – cell-based, uHTS hits, panel, cytotoxicity readout, dose response (AID 624344); settings: CF bronchial epithelial cells, PAF-induced NFkB reporter inhibition, with PAF, run 1; at 79 µM (top of the series) unless noted
[3] = as above; settings: CF bronchial epithelial cells, PAF-induced NFkB reporter inhibition, with PAF, run 2; at 79 µM (top of the series) unless noted
[4] = molecular target: Tumor necrosis factor receptor superfamily member 10B (Homo sapiens) (UniProt O14763); assay: viability loss of caspase-8 NB7 cells with TRAIL – with/without TRAIL, luminescence panel, confirmation (AID 651596; in the data active = activity above about 50%); settings: NB7 neuroblastoma + caspase-8, TRAIL sensitization, NB7 Caspase-8, with TRAIL, mean of runs, at 10 µM, stronger effect = higher value
[5] = as above; settings: NB7 neuroblastoma + caspase-8, without TRAIL, NB7 Caspase-8, without TRAIL, mean of runs, at 10 µM

Sequence of Tumor necrosis factor receptor superfamily member 10B (Homo sapiens) (O14763 whole entry, looked up): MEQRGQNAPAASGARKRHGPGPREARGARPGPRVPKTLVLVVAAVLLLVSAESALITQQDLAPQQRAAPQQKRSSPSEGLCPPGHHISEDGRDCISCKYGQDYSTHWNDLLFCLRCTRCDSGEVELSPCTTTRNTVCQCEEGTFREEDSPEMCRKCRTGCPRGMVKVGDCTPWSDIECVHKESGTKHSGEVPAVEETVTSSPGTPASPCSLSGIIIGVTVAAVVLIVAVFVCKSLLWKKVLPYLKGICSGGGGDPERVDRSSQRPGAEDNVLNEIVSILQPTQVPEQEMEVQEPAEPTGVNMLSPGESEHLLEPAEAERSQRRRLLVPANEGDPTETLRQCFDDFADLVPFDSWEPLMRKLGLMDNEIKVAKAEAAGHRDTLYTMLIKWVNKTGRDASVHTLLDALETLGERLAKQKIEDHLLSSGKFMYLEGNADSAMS

Compound | inhibition [1] | inhibition [2] [%] | inhibition [3] [%] | activity [4] [%] | activity [5] [%]
Cc1[nH]nc2nc(SCC(=O)NCCC3=CCCCC3)n(-c3ccc(Br)cc3)c(=N)c12 | 31.1% (active) | 100 | 111 | 58.5 | 88.4
CCOc1cc(Br)c(Br)c(C=Nc2ccc(NC(C)=O)cc2)c1O | 33.1% (active) | 105 | 115 |  | 
COc1ccc2[nH]c3c(c2c1)CC(C)NC3=O (stereo not drawn) | 33.6% (active) | 103 | 112 |  | 
COc1cc2cncc(Cc3ccc(Cl)cc3)c2cc1OC | 26.2% (active) | 104 | 109 |  | 
CCCN(CCC)c1ncnc2nc[nH]c12 | 34.6% (active) | 109 | 108 |  | 
O=C(Nc1ccc(OCC(F)(F)C(F)F)c(C(F)(F)F)c1)c1ccc(Cl)cc1 | 34% (active) |  |  | 87.3 | 65.7
O=C(/C=C/c1ccccc1)NC(NC(=S)Nc1ccc(Cl)cc1)C(Cl)(Cl)Cl (stereo not drawn) | 23.7% (active) |  |  | 37.1 | 30.2
COC(=O)Cc1ccc(NC(=O)c2ccc(C(C)(C)C)cc2)cc1 | 28.9% (active) |  |  | 76.2 | 77.3
O=C(CSc1ccccn1)Nc1nonc1[N+](=O)[O-] | 29.3% (active) |  |  | 30.1 | 58.2
O=C(Nc1ccc2c(c1)OCCO2)c1cccc2nc3ccccc3nc12 | 27.6% (active) |  |  | 59.7 | 77.5
CCN(CC)CCCNc1ccc(-c2nnc(-c3ccc(OCC(C)C)cc3)o2)cn1 | 23.9% (active) |  |  | 82.5 | 97.9
Cn1c(N)c(C(=O)COC(=O)c2ccccc2C(=O)c2ccc(Cl)c([N+](=O)[O-])c2)c(=O)n(C)c1=O | 26.2% (active) |  |  | 98.5 | 99
